# Screens as filed in PubChem.
# VACV Venus inh = inhibitors of vaccinia virus (Venus reporter); Potency, µM (titrated, usually from 36.5 µM), for inactives: top-dose activity change, negative = inhibition, hits mostly inhibitors; 0.46% of 330,000 active; Vaccinia virus Venus reporter expression, fluorescence; calls by dose curve; tested in A549 cells; note: potency is the fitted concentration of half-maximal effect; nearly all actives have a fitted effect of over 30% in size
# HCMV inh = blocks human cytomegalovirus replication; HFF cells, HCMV-luciferase reporter, 72 h; hits give low values; activity change, negative = inhibition, % at 57.5 µM; 4.5% of 410,000 active; AID 1259415; in the data active = activity change below about -60%; inconclusive = no clear call, values can overlap the other calls; inactive = above about -39%
#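 Two-dose cell screen: HFF monolayers treated with compounds and infected with luciferase-expressing HCMV at 1 PFU/cell, 72 h at 37C, then lysed for luciferase measurement.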
# MARV entry inh = inhibitors of Marburg virus binding or cell entry. Marburg virus pseudotyped entry inhibition, cell reporter. Potency, µM (highest dose often 37.8 µM), for inactives: at the top dose activity change, negative = inhibition, most hits filed as inhibitors. 1.8% of 300,000 active. AID 540276; calls by dose curve; tested in HEK293 cells; note: potency is the fitted concentration of half-maximal effect
# VACV mCherry inh = vaccinia inhibition (mCherry reporter); Potency, µM (highest dose often 36.5 µM), without a hit: at the top dose activity change, negative = inhibition, hits mostly inhibitors; 0.63% of 310,000 active; Vaccinia virus mCherry reporter infection, fluorescence; calls by dose curve; tested in A549 cells; note: potency is the fitted concentration of half-maximal effect; nearly all actives have a fitted effect of over 35% in size
# HCV inhibitor = inhibitors of hepatitis C virus infection; Huh7.5.1 HCVcc-Cre infection, luciferase reporter, 44 h; Potency, µM (titrated, usually from 41.8 µM), without a hit: at the highest dose activity change, negative = inhibition, usual class: inhibitors; 3.4% of 340,000 active; active = well fitted inhibition curve with a large enough effect; inconclusive = small, poorly fitted or top-dose-only effect, or another doubt; inactive = no such curve, though single readings can be large or run the other way; note: potency is the fitted concentration of half-maximal effect
#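 Infectious HCV cell culture screen: compound-treated cells (1,000/well, pre-plated 4 h) are infected with HCVcc-Cre at roughly 0.5 moi and grown 44 h. Infection is quantified by luciferase signal after 15 min substrate incubation at room temperature.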
# Lassa entry inh = Lassa virus entry inhibition; Lassa virus pseudotype entry inhibition, cell reporter; 1.2% of 300,000 active; Potency, µM (top dose mostly 37.9 µM), for inactives: at the top dose activity change, negative = inhibition, hits mostly inhibitors; calls by dose curve; tested in HEK293 cells; note: potency is the fitted concentration of half-maximal effect; nearly all actives have a fitted effect of over 50% in size
# * = called active by the depositor; i = inactive; u = inconclusive; x = no result given; + = active, no number; ! = not active in a repeat; [ ] = dose if it differs, or a comment. An excerpt weighted towards active compounds, which were near 7.8% of everything screened. % is set by controls: 0 for no effect and ±100 for the full control effect.
SMILES,VACV Venus inh,HCMV inh,MARV entry inh,VACV mCherry inh,HCV inhibitor,Lassa entry inh
COc1ccc(C(C(=O)NCc2ccccc2)N(C(=O)c2snc(C(N)=O)c2N)c2ccccc2OC)cc1OC (stereo not given),-3%,-75*,-25%[46.1 µM],-18%,1%,-22%
Cc1sc2nc(C(C)C)nc(SCC(=O)N3CCN(C(=O)c4ccco4)CC3)c2c1C,-28%,-26,6%,-28%,11µM*,-17%
O=C(Nc1cccn2ncnc12)C(F)(F)F,1%,-15,u,i,8%,-1%
CCn1c2ccccc2c2cc(CNCc3ccc(OC)cc3OC)ccc21,x,-30,x,x,13µM*,x
Cc1sc2ncnc(N3CCN(C(=O)c4ccco4)CC3)c2c1C,-20%,-67*,u,-5%,u,u
c1ccc2c(c1)CCN(c1nc3cc4c(cc3s1)OCCO4)C2,x,-90*,u,x,u,4.6µM*
Cc1ccc2oc(C(=O)Nc3c(C(=O)c4ccc(C)c(F)c4)oc4ccccc34)cc(=O)c2c1,3%,2,15%[46.1 µM],-9%,x,u
Oc1cc(NCCN2CCOCC2)cc2cccnc12,x,-87*,x,x,x,x
O=C(Nc1cccc(-c2csc(Nc3cccc(C(F)(F)F)c3)n2)c1)c1ccccc1,u,-4,x,u,u,x
O=C(C1CCCCC1)N1C[C@H](O)[C@H](n2cc(C3CC3)nn2)C[C@@H]1c1ccc(Cl)cc1,x,x,x,x,x,-15%[46.1 µM]
Cc1ccccc1C(OCCN(C)C)c1ccccc1 (stereo not given),-24%,-27,13µM*!,-2%,u,u
C=CCNc1nc2c(c(=O)n(C)c(=O)n2C)n1CC,-3%,-12,x,-2%,8%,x
CCOc1ccc(C(=O)OCC(=O)Nc2cc(S(=O)(=O)N3CCOCC3)ccc2N2CCOCC2)cc1,x,0,x,x,10%,x
O=C(Nc1ccc2nc(-c3cccs3)c(-c3cccs3)nc2c1)NC1CC1,x,-38,-22%,x,25µM*,-22%
COc1cccc(N2CCN(c3ccc(S(=O)(=O)N4CCN(C)CC4)cc3[N+](=O)[O-])CC2)c1,-29%,-38,u,-30%,u,u
COc1ccc(-n2nc3c(N4CCCC(C(=O)NCc5cccc(F)c5)C4)nnc(C)c3c2C)cc1 (stereo not given),-5%,-84*,x,u,x,-11%[46.1 µM]
CC1CCC(C(C)C)C(OC(=O)Cn2c(-c3ccc(Cl)cc3)[n+](C)c3ccccc32)C1 (stereo not given),11%[7.34 µM],-100*,x,2%[7.34 µM],u,x
CCn1c(C)c(C)c2cc(C(=O)NCCc3ccco3)ccc21,x,22,x,x,16µM*,x
CCOC(=O)N1CCC(n2c(SCC(=O)Nc3nccs3)nc3ccsc3c2=O)CC1,x,-90*,u,x,-20%,u
O=C(N/N=C/c1sc(N2CCOCC2)nc1-c1ccccc1)c1cccc(S(=O)(=O)N2CCCC2)c1,u,-112*,u,u,3.5µM*,u
N#CC(C#N)=C1C=CC=CN1/C(=C\c1ccco1)C(=O)c1ccc(-c2ccccc2)cc1,-15%,-101*,16µM*,u,u,u
NC(=O)c1c(NC(=O)CN2CCN(S(=O)(=O)c3ccccc3)CC2)sc2c1CCC2,-24%,-34,u,u,10µM*,u
O=C(O)C[C@H]1SC(=Nc2cccc(C(F)(F)F)c2)NC1=O,x,x,-22%[46.1 µM],x,x,x
COCCN(CCOC)c1ncnc2c1c(-c1ccccc1)cn2-c1ccc(C)c(Cl)c1,-13%,u,x,-11%,x,-3%[46.1 µM]
COc1ccc(CCNC(=O)c2ccc3c(c2)c(C)c(C)n3Cc2ccccc2)c(OC)c1OC,-7%,0,x,i,x,-20%[46.1 µM]
SMILES,VACV Venus inh,HCMV inh,MARV entry inh,VACV mCherry inh,HCV inhibitor,Lassa entry inh
COc1ccc(CNC(=O)C(C)n2c(=O)cc(C)c3c(C)nn(-c4ccccc4)c32)cc1 (stereo not given),7%,6,x,-5%,x,7%[46.1 µM]
CN1CCN(S(=O)(=O)c2cc(C(F)(F)F)ccc2Cl)CC1,4%,17,21%,-19%,25%,19%
CCN(Cc1ccccc1)C(=O)Cn1c(=O)n(-c2ccc(Cl)cc2)c(=O)c2c(C)c(C(=O)N(C)C)sc21,-3%,-15,x,-2%,x,22%[46.1 µM]
CN(C)CCOc1ccc(-c2c(-c3ccccc3)sc3ccccc23)cc1,13µM*,-38,x,u,u,x
COC(=O)[C@]12CCCCC=C1N(CCc1ccc(OC)c(OC)c1)C(=O)[C@H](CC(=O)NCc1ccc(C)o1)C2,-4%,-3,x,-1%,x,x
CN(C)c1ccc(/C=C2\C=Cc3cc([N+](=O)[O-])ccc32)cc1,30%,x,x,-11%,x,x
COc1ccc2c(c1)[nH]c1c(=O)n(/N=C/C3C(C)C=C(C)CC3C)c(=O)[nH]c12 (stereo not given),-10%,-24,u,i,0%,-1%
O=C(CCC1N=C2c3ccccc3N=C(SCc3ccc(Cl)cc3)N2C1=O)NC1CCCCC1 (stereo not given),-17%,-7,10%[46.1 µM],-26%,x,18%[46.1 µM]
CCOC(=O)c1cccc(NC(=O)C2CCN(S(=O)(=O)c3cccs3)CC2)c1,x,-18,u,x,u,u
CCc1ccccc1N1C(=O)NC(=O)/C(=C\c2cc(C)n(C)c2C)C1=O,-26%,-34,-5%,10µM*,4%,-12%
N#Cc1c(-n2ncnc2-c2ccc(F)cc2)sc2c1CCCCC2,-9%,u,x,-22%,x,-3%[46.1 µM]
CCc1ccccc1NC(=S)N1CCN(c2ccccn2)CC1,-10%,-102*,0%,-9%,5%,u
CCCCNC(=O)CCCn1c(=O)c2ccccc2n(Cc2cccc(Cl)c2)c1=O,-18%,-31,3%[46.1 µM],-23%,x,-3%[46.1 µM]
COc1ccc(-n2c(N)cc(=O)[nH]c2=O)cc1,-12%[7.34 µM],x,16%[46.1 µM],-3%[7.34 µM],5%,0%
Cc1nc2c(cnn2-c2ccccc2Cl)c(=O)n1-c1ccc(N2CCC(C)CC2)cc1,x,-63*,u,x,13µM*,u
O=C(COC(=O)c1ccccc1Cc1ccccc1)Nc1ccc(SC(F)F)cc1,-18%,45,u,-1%,u,u
CCOC(=O)c1cc(OC(=O)c2cccc(F)c2)n(-c2ccccc2)n1,-2%,8,u,2%,x,-16%[46.1 µM]
Cc1cc(N(C)C)ccc1/C=C/c1ccnc2ccccc12,18%,x,x,-19%,x,x
O=c1[nH]c(Cc2ccccn2)nc2scc(-c3ccccc3Cl)c12,20%,-83*,8%[46.1 µM],-18%,u,-1%[46.1 µM]
CCC(CO)Nc1nc2ccc(Cl)cc2c2ccccc12 (stereo not given),u,u,u,u,4µM*,u
